Cardiac RTF inh: cardiac RTF calcium desensitization; IANBD-labeled cardiac RTF, Ca2+ fluorescence; inhibition, % at 7.15 µM; actives 0.12% (n = 340,000);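 active means inhibition above the mean inhibition of all tested compounds plus 3 SD, cut at about 17% in these data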;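 further: assay run at fixed EC70 calcium of 1.6 mM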
cardiac RTF act: cardiac RTF calcium sensitization | P19429+P45379 | IANBD-labeled TnC RTF fluorescence at EC20 calcium; 0% EC20 calcium, 100% full calcium | activation, % at 7.2 µM | actives 0.24% (n = 340,000);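 active means activation above the mean over all tested compounds plus 3 SD, cut at about 30% in these data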;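 further: rise in fluorescence read as greater calcium sensitivity of cardiac thin filaments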
ANO1 activ: activates or potentiates the mouse TMEM16A chloride channel; Q8BHY3; HEK293 TMEM16A/YFP-H148Q/I152L, iodide quench fluorescence; stronger effect = lower value; B-score at 10 µM; actives 0.3% (n = 340,000);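 active means fluorescence-ratio B-score plate-corrected deviation score at least 3 library SD below zero, with starting fluorescence score within 5 deviations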;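 further: channel opened by trigger with iodide after compound preincubation; score built on the fluorescence ratio of max minus min over baseline; more negative score means more quench and so TMEM16A activation or potentiation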
Target sequence (Q8BHY3 whole entry, looked up): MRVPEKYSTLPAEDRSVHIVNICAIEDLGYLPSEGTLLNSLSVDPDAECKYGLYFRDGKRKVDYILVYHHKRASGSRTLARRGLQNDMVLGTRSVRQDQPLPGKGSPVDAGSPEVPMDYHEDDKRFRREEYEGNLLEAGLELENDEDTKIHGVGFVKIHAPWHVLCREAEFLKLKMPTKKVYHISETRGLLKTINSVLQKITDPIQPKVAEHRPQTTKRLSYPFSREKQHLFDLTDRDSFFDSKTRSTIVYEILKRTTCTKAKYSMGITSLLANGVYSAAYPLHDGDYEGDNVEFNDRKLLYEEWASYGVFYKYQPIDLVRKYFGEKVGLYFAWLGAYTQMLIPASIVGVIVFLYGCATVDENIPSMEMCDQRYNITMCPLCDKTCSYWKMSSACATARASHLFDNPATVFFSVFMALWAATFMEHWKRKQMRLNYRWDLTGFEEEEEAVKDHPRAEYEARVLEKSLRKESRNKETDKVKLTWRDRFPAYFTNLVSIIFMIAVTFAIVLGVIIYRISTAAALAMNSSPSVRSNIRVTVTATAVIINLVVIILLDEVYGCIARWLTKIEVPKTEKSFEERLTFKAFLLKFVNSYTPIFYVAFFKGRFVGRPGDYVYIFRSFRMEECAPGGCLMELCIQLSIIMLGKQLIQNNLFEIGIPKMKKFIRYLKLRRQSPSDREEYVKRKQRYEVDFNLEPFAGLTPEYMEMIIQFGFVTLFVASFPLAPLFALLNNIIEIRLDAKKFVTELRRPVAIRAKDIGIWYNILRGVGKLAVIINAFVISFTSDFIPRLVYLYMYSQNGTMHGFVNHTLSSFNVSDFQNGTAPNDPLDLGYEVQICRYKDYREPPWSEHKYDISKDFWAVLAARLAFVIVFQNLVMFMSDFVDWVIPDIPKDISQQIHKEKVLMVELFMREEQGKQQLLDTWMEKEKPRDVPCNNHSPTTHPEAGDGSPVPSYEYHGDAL
CRFBP-R2 block: CRF-BP/CRF-R2 complex antagonism | HEK293 CRF-R2/CRF-BP, CRF-induced calcium fluorescence | inhibition, % at 11.8 µM | actives 0.59% (n = 350,000);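 active means inhibition of the ligand-induced calcium signal above about 50% at the single tested concentration, limit read from the data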
TMEM16A inh: inhibitors of mouse TMEM16A calcium-activated chloride channel; Q8BHY3; normalized B-score (activity score, 25-100; higher = stronger inhibition) at 10 µM; HEK293 TMEM16A/YFP iodide influx fluorescence, ionomycin; actives 1.2% (n = 310,000); AID 588511;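 active means ratio plate-corrected score three or more library SD toward inhibition, starting fluorescence score within five deviations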;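 further: score derived from kinetic fluorescence span divided by baseline fluorescence per well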
CRFBP-R2 agonist: agonists of human CRF-binding protein/CRF-R2 receptor complex. AID 588473. HEK293 CRF-R2/CRF-BP, calcium dye fluorescence (FLIPR); percent of saturating CRF peptide response. activation, % at 13.2 µM. actives 0.46% (n = 350,000);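 active means activation of at least 50%, plus an integration ratio under a set limit after plate pattern correction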
Numbers stand for hits; 0 = inactive; - = not tested or not shown. Only some compounds are listed: those with a hit (about 2.4% of all), similar ones and a draw of the others.

SMILES	Cardiac RTF inh	cardiac RTF act	ANO1 activ	CRFBP-R2 block	TMEM16A inh	CRFBP-R2 agonist
O=C(CCCc1nc2ccccc2s1)NCc1ccccc1	0	0	0	0	0	0
COc1ccc([C@@H]2CC=C(C(=O)O)[C@H](c3ccccc3F)N2S(=O)(=O)c2ccc(C)cc2)cc1OC	0	0	0	0	0	0
COc1cc(CCc2ccccc2)c(C(=O)O)c(O)c1C/C=C(/C)CCC=C(C)C	0	0	0	72	-	0
COc1cc(C(=O)NCc2ccco2)cc(OC)c1OC	0	0	-24	0	0	0
COc1ccc(OCC(=O)NNC(=O)c2cccc(S(=O)(=O)N(C)C)c2)cc1	0	0	0	0	0	0
O=C(O)c1cnc(-c2ccccc2)nc1Sc1ccc(Cl)cc1	0	0	0	55	0	0
COc1ccc(N2C(=O)CSC2c2ccccc2F)c(OC)c1 (configuration not stated)	0	0	0	0	0	0
Cc1nn(-c2ccccc2)nc1CNC(=O)CC(C)(C)C	0	0	0	0	0	0
COc1cc(C(=O)Nc2nc(-c3ccc(F)cc3)cs2)ccc1OCC(=O)N1CCOCC1	0	0	0	0	25	0
c1ccc(COc2ncnc3c2ncn3CCCNCCN2CCOCC2)cc1	0	0	-	0	-	0
CCOc1ccc(S(=O)(=O)Nc2cccnc2)cc1	0	0	0	53	0	0
O=C1CCN2C=Nc3cccc4ccc1c2c34	0	703	0	0	0	0
NS(=O)(=O)c1ccc(CNC(=O)c2cc(=O)c3ccccc3o2)cc1	0	0	0	0	0	0
CCN1CC=C2C(C#N)=C(N)C(C#N)(C#N)C(c3cc(Cl)ccc3Cl)C2C1 (configuration not stated)	0	39.2	0	0	0	0
N#C/C(=C(/O)COc1ccc(Cl)cc1)c1nc2ccccc2s1	0	0	0	72	100	70
O=C(CCCc1nc(-c2ccccc2Cl)no1)NC1CCCC1	0	0	0	0	0	0
O=C(Cc1ccccc1F)Nc1nc(-c2cccs2)cs1	0	0	0	0	25	0
COc1ccc(-n2c(O)c(/C=C3\C=Nc4ccccc43)c(=O)[nH]c2=O)cc1	0	0	0	0	-	76
COc1ccc(N=Nc2[nH]c3ccc(C)cc3c2O)cc1	0	0	0	0	0	0
CC(/C=N/NC(=O)c1nnn(-c2nonc2N)c1C(C)C)=C\c1ccco1	0	0	0	0	0	0
Cc1cccc(NC(=O)c2ccc(OCc3c(C)noc3C)cc2)n1	0	0	0	0	-	0
O=c1c2ccccc2n(Cc2ccc(F)cc2)c(=O)n1C1CCCC1	0	0	0	81	0	0
CC(C)C[C@H](NC(=O)[C@H](Cc1ccccc1)n1c(=O)[nH]c2ccccc2c1=O)C(=O)N1CCC(C(=O)O)CC1	0	0	-13	0	0	0
COc1cccc(OC)c1NC(=O)Cc1nn(C)c(=O)c2ccccc12	0	0	0	0	0	0
N#CC1=C(N)NC(SCc2ccc(F)cc2)=C(C#N)C12CCCCC2	0	0	0	0	100	0
SMILES	Cardiac RTF inh	cardiac RTF act	ANO1 activ	CRFBP-R2 block	TMEM16A inh	CRFBP-R2 agonist
C[C@H](NC(=O)C1(c2ccccc2)CCN(C(=O)[C@H]2CSCN2C(=O)OC(C)(C)C)CC1)C(=O)O	0	0	-5.1	0	0	0
O=C(CCCc1nc2ccccc2s1)NNC(=O)CCN1CCN(Cc2ccccc2)CC1	0	0	-22	0	0	0
O=C(CCCCn1c(=O)c2ccccc2n(Cc2ccc(F)cc2Cl)c1=O)NCc1ccco1	0	0	0	75	0	0
COc1ccc(N(CC(=O)N2CCN(Cc3ccccc3)CC2)S(C)(=O)=O)cc1Cl	0	0	0	0	0	0
CS(=O)(=O)Oc1ccc2c(c1)O/C(=C\C=C\c1ccccc1)C2=O	0	0	0	0	0	0
CC(=O)c1c(C)[nH]c(C(=O)COC(=O)c2ccc(Cl)nc2)c1C	0	0	0	0	-	0
O=C(NNC(=S)NC(=O)c1ccccc1Cl)c1cccc([N+](=O)[O-])c1	0	0	0	0	0	65
Nc1ccc(O)c(C(=O)O)c1	-	-	-	-	0	-
Cc1ccc(S(=O)(=O)CC(=O)Nc2nc(-c3ccccc3)cs2)cc1	0	0	-5	0	0	0
CC(C)c1cccc(C(C)C)c1OC(=O)[C@H]1OC(c2ccc(Br)cc2)=C[C@@H]1c1ccc(Br)cc1	0	0	0	0	-	0
CC(=O)c1c(C)[nH]c(C(=O)CN2C(=O)NC(C)(c3ccc(C)cc3)C2=O)c1C (configuration not stated)	0	0	0	0	0	77
CN(/N=C/c1ccc(Cl)cc1Cl)c1ncc(Cl)cc1C(F)(F)F	0	0	0	63	0	0
CSCCC1NC(=O)N(CC(=O)N2N=C(c3ccc(Cl)cc3)CC2c2ccco2)C1=O (configuration not stated)	0	0	0	0	25	0
CCOc1ccc(CCNC(=O)C2CCN(S(=O)(=O)N3CCC(C)CC3)CC2)cc1OCC	0	0	0	0	0	0
COC(=O)c1ccc(CSc2nc3c(cnn3-c3ccc(F)cc3)c(=O)[nH]2)o1	0	0	0	52	0	0
COC(=O)[C@H](C(C)C)N(Cc1ccccc1)S(=O)(=O)CCN1CCN(c2ccccc2)CC1	0	0	-	0	-	0
C=CCN1C(c2cccc(C(F)(F)F)c2)=CS/C1=C(\C#N)c1nnc(N2CCOCC2)n1-c1ccccc1	-	-	-	0	-	58
CC(=O)Nc1nc(=S)ss1	0	0	0	0	0	0
CC(C)CC1=NN2C(=N)/C(=C\c3coc4ccccc4c3=O)C(=O)N=C2S1	0	230	0	0	-	306
COc1ccc(N(CC(=O)NCCC2=CCCCC2)S(=O)(=O)c2ccccc2)c(OC)c1	0	0	0	0	0	0
CCOc1cc2c3c(c1)C(C)=CC(C)(C)N3C(=O)C2=O	0	0	0	0	0	0
C[C@@H]1CC=C[C@@H]2[C@H]1C(=O)N(Cc1ccccc1)[C@H]2c1cccc(Br)c1	0	0	-	72	-	0
CCSC1=NSC2=NC(=O)/C(=C\c3coc4ccccc4c3=O)C(=N)N12	0	555	0	0	0	185
COc1ccc(NC(=O)N2CCc3ccccc3C2)c(OC)c1	0	0	0	0	0	0
CCS(=O)(=O)c1ccc(-c2csc(-c3ccccc3)n2)c(Cl)c1Cl	0	0	0	0	25	0
CCCCn1nc(C(=O)NC2CCCCCC2)c2ccccc2c1=O	0	0	0	0	-	0
O=C(O)/C=C/c1ccc2c(-c3ccccc3)onc2c1	0	0	0	0	0	0

Bioassay records as filed in PubChem BioAssay.
